Holding throughout (set-up): scale not given: direction of the effect not stated beside the values
Experiment [1] deals with Protein translocase subunit SecA (Escherichia coli (strain K12)) (UniProt P10408). As to the kind of experiment: Assay to Identify E. coli SecA ATPase Inhibitors. The format is functional. To be noted: 30 µM.
The target of experiment [2] is T1, Ubiquitin-activating enzyme e1, putative (Leishmania donovani (strain BPK282A1)) (UniProt E9BSI1).
T1 sequence (whole entry): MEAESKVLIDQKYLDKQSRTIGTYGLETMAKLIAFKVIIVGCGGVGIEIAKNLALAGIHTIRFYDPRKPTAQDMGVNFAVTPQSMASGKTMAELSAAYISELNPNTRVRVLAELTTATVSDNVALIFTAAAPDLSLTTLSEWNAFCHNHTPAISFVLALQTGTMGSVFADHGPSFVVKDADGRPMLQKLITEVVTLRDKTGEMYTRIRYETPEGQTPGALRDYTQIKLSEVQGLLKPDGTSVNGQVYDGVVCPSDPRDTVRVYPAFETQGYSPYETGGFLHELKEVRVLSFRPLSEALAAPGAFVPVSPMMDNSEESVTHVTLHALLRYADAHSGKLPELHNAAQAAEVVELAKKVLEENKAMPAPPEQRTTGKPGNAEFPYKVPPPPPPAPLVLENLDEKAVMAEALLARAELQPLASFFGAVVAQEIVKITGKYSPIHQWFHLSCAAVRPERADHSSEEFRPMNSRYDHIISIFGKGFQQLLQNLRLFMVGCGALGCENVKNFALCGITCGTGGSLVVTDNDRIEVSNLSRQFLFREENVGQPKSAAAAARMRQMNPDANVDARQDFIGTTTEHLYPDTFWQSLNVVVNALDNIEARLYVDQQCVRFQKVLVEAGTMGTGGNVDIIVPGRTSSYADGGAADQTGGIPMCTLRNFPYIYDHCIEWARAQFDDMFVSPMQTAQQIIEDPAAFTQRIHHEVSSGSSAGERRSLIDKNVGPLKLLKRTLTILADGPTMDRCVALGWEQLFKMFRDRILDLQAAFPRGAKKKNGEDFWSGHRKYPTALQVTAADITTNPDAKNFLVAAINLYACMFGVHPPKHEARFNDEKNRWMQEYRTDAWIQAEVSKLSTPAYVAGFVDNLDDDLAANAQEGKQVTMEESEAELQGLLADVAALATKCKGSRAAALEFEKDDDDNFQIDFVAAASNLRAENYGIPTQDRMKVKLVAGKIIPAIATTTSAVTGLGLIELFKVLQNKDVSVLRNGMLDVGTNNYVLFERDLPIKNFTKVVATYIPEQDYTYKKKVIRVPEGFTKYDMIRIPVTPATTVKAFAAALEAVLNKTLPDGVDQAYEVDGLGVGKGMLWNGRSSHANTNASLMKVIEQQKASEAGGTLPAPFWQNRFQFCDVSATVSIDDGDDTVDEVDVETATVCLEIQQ
Put plainly: Leishmania donovani Ubiquitin Activating Enzyme (LdE1). To be noted: 30 µM. The format is functional.

Experiment [3] addresses AMP-activated protein kinase, AMPK (Homo sapiens) (UniProt P54646+O43741+P54619+Q9UGJ0+Q9Y478+Q13131+Q9UGI9). Put plainly: AMP-dependent Kinase enzyme assay. An in vitro enzyme assay that detects ADP turnover that is directly proportional to AMPK activity. This uses naive AMPK that is activated during the assay with MK-8722. The class given is functional. To be noted: 30 µM.

The target of experiment [4] is Sialic acid-binding Ig-like lectin 9 (Homo sapiens) (UniProt Q9Y336). Put plainly: Hs-Siglec9 ALPHAscreen SOP 20170721. To be noted: 10 µM. On the technique in general: Bead proximity is the source of the signal in Alpha formats.
A further experiment has as its system Trypanosoma cruzi. As to the kind of experiment: Trypanosoma cruzi phosphomannomutase and mannose-1-phosphate guanylyltransferase assay. The format is functional. To be noted: 10 µM.
The target in experiment [5] is T2, Arginase-2, mitochondrial (Homo sapiens) (UniProt P78540).
T2 sequence (whole entry): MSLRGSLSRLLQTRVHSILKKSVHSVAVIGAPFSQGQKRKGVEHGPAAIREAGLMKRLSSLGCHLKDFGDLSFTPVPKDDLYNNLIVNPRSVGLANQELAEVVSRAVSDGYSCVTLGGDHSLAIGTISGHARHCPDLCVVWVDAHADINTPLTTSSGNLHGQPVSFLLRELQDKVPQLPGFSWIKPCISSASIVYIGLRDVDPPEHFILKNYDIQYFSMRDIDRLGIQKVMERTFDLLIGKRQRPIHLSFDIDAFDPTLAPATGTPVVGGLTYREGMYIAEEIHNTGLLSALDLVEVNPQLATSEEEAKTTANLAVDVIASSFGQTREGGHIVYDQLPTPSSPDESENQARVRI
Put plainly: in vitro enzyme assay to detect the production of urea directly proportional to the activity of Arginase II. Note: in the data most compounds retested in dose-response had high values. To be noted: 33.3 µM. The format is functional.

The target of experiment [6] is T3, Proteasome subunit beta (Trypanosoma cruzi) (UniProt O96673).
T3 sequence (whole entry): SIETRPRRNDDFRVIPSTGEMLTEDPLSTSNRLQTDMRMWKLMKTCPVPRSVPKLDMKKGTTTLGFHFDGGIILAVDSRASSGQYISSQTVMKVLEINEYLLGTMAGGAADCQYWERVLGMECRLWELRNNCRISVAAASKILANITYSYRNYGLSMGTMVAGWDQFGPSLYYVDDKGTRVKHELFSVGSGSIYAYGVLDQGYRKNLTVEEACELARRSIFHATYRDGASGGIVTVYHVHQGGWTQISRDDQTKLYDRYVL
Put plainly: Trypanosoma cruzi proteasome chymotrypsin-like activity (TcProtChymo) assay. Note: in the data most compounds retested in dose-response had high values. To be noted: 9.37 µM. The class given is functional.

A further experiment is filed under the species Homo sapiens. Put plainly: To identify inhibition of the IFN signalling (Jak-Stat) pathway via expression of an eGFP reporter gene under the control of an IFN-stimulated response element (ISRE) containing MxA promoter. The format is functional. To be noted: 30 µM. On the technique in general: In a reporter assay the amount or activity of a reporter protein is the signal.

Experiment [7] concerns the target T4, Tyrosyl-tRNA synthetase, putative (Trypanosoma cruzi (strain CL Brener)) (UniProt Q4DSP6).
T4 sequence (whole entry): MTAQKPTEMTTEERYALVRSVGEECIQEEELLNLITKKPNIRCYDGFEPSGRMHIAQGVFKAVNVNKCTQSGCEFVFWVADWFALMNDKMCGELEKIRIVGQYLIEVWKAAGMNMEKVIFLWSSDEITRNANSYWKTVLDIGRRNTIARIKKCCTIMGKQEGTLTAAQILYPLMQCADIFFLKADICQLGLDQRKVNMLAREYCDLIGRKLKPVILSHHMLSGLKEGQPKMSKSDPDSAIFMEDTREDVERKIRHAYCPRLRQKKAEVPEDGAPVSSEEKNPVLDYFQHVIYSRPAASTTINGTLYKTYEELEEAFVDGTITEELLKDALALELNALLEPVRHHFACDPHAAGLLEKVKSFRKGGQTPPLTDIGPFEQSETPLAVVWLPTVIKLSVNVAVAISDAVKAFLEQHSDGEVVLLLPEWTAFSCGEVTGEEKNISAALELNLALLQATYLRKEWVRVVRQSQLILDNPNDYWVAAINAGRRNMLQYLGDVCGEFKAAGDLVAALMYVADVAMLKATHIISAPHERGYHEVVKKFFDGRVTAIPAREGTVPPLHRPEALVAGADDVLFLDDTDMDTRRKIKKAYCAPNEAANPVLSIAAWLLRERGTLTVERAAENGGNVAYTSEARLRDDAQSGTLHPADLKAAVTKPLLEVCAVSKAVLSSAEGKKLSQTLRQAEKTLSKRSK
As to the kind of experiment: Trypanosoma cruzi tyrosyl tRNA synthetase (TcYRS) _High Tyrosine SOP. Note: in the data most compounds retested in dose-response had high values. The format is functional. To be noted: 30 µM.

The target of experiment [8] is T4, Tyrosyl-tRNA synthetase, putative (Trypanosoma cruzi (strain CL Brener)). As to the kind of experiment: Trypanosoma cruzi tyrosyl tRNA synthetase (TcYRS) SOP. The format is functional. To be noted: 30 µM.
In experiment [9] the target is Chromo domain-containing protein 1 (Saccharomyces cerevisiae (strain ATCC 204508 / S288c) (Baker's yeast)) (UniProt P32657). As to the kind of experiment: ScCHD-1 Enzyme Inhibition Assay. Note: in the data most compounds retested in dose-response had high values. To be noted: 30 µM. The format is functional.

For some of these results: Results with a measured potency or affinity are listed apart.

Chromo domain-containing protein 1 (Saccharomyces cerevisiae (strain ATCC 204508 / S288c) (Baker's yeast)), sequence (P32657 whole entry, the tested form may be a part): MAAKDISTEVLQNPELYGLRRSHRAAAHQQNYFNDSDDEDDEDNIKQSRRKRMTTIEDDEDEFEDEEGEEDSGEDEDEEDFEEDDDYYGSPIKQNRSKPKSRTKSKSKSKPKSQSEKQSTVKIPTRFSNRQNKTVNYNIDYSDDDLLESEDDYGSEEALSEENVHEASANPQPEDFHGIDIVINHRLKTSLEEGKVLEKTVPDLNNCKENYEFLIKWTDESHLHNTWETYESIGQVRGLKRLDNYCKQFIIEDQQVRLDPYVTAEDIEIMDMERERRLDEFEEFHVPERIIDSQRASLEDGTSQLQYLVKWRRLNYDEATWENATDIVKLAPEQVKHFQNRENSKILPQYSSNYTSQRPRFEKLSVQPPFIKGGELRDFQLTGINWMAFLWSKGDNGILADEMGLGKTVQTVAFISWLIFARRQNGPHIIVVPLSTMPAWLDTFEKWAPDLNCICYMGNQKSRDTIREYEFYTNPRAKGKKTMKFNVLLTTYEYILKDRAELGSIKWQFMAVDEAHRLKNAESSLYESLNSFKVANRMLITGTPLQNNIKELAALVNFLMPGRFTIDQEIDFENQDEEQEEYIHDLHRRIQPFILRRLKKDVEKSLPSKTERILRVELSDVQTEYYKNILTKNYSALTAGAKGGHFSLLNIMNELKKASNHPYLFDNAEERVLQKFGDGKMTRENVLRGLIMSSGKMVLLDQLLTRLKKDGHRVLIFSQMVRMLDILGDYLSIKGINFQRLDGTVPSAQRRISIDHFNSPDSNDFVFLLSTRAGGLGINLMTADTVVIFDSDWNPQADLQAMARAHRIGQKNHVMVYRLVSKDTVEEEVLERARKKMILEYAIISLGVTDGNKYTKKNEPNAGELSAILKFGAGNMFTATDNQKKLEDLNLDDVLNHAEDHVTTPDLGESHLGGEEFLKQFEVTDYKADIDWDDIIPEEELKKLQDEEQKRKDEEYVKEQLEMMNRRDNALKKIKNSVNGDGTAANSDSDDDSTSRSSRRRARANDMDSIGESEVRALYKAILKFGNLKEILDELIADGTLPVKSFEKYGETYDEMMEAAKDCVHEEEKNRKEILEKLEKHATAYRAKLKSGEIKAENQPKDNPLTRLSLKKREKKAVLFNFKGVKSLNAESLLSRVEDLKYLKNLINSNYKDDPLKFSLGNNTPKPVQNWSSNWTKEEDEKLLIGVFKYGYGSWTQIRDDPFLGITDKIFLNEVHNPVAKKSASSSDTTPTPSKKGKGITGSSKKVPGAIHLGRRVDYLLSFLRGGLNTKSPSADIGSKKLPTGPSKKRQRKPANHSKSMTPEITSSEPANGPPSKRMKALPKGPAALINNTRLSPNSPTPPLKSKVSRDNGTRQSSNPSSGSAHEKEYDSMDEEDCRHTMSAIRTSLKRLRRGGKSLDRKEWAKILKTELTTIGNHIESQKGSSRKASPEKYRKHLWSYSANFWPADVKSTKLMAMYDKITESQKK
Protein translocase subunit SecA (Escherichia coli (strain K12)), sequence (P10408 whole entry): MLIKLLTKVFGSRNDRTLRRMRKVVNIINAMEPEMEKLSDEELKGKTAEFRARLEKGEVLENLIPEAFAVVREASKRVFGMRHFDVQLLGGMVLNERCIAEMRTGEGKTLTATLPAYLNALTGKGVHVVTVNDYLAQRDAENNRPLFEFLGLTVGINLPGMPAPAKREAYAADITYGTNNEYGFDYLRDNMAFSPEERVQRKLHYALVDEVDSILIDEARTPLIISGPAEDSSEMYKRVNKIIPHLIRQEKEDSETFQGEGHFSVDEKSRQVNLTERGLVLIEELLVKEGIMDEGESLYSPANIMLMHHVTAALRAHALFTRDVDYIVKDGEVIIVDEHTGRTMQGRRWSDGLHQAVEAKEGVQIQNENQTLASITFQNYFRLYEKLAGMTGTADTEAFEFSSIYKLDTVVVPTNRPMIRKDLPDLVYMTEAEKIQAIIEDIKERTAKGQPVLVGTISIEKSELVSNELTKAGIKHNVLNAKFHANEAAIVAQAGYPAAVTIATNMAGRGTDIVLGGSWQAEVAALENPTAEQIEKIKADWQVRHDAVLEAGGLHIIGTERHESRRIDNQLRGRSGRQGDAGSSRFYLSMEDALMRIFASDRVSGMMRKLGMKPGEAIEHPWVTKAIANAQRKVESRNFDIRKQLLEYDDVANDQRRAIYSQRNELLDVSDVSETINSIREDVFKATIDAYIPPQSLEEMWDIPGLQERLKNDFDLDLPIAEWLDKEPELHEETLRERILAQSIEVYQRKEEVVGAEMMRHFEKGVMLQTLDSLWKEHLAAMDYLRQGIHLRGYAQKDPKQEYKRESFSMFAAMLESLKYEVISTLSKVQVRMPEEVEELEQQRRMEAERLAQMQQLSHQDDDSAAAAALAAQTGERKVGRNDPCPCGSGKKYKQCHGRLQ
Sialic acid-binding Ig-like lectin 9 (Homo sapiens), sequence (Q9Y336 whole entry): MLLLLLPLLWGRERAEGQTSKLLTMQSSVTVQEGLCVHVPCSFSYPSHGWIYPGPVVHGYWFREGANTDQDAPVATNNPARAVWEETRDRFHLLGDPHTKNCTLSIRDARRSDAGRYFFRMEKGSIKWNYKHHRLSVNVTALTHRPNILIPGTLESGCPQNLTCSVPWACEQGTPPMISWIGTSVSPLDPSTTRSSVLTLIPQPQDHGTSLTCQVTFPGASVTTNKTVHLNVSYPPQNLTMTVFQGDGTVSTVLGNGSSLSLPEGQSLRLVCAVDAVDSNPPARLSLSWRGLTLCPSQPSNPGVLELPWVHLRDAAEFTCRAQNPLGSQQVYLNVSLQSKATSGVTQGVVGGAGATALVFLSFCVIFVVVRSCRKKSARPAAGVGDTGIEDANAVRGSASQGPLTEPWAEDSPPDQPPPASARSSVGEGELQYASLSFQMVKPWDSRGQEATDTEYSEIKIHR

As for `CCc1cnc(CN(C)C2CCN(CCc3ccccn3)C2)o1` (stereo unspecified), the Percent Effect is 3.36% in [1]; 9.72% in [2]; -16% in experiment [3]; 1.45% in experiment [4]; -3.21% in the experiment with Trypanosoma cruzi; 3.97% in experiment [5]. For the same compound, the Percent Effect in experiment [6] is 25.6%; in the experiment filed under Homo sapiens, 0.763%; in experiment [7] it was 10.5%; in [8] it was 5.13%; in experiment [9] it was 107%.

Regarding `CCn1cnnc1CNC(=O)c1cc(Cl)ccc1O`, the Percent Effect in experiment [1] was -2.03%; in [2], 8.86%; in experiment [3], 6.87%; in [4] it was -0.716%; with Trypanosoma cruzi, -5.44%; in experiment [5], -7.1%. The Percent Effect in experiment [6] was 17%; in the experiment listed under Homo sapiens, 11.3%; in experiment [7], 5.21%; in [8], -15.2%; in [9], -14%.

In the case of `O=C(NC1CCS(=O)(=O)C1)N1CCN(c2cnccn2)CC1` (stereo unspecified), the Percent Effect was -3.53% in experiment [1]; 24.3% in experiment [2]; -10.3% in [3]; 4.95% in experiment [4]; 1.58% in the experiment with Trypanosoma cruzi; -3.14% in experiment [5]. Also, the Percent Effect in experiment [6] is 11.1%; in the experiment listed under Homo sapiens, 15.6%; in experiment [7], 4.95%; in experiment [8], 6.1%; in [9] it was -6.05%.

As for `CCN1CCN(C2CCN(Cc3nnc(C(C)(C)C)o3)CC2)C1=O`, the Percent Effect in experiment [1] is -4.08%; in experiment [2], 13%; in experiment [3], 7.53%; in [4], -0.00786%; in the experiment on Trypanosoma cruzi it was 0.686%; in experiment [5], 1.05%. For the same compound, the Percent Effect in [6] is 10.3%; in the experiment filed under Homo sapiens it was 4.76%; in experiment [7] it was 7.62%; in [8], 14.1%; in experiment [9] it was -21.7%.

Regarding `CN(C)C(=O)C1(CCCc2ccncc2)CCCN1` (stereo unspecified), the Percent Effect in [1] was -1.15%; in experiment [2] it was 23%; in experiment [3], -1.94%; in [4] it was -4.7%; with Trypanosoma cruzi, 0%; in experiment [5], -3.48%. In addition, the Percent Effect in [6] is 26.1%; in the experiment listed under Homo sapiens it was 4.91%; in experiment [7], 5.38%; in [8] it was 14.3%; in [9] it was -22.2%.

In the case of `Nc1cc(N2CCCC2c2cnccn2)ncn1` (stereo unspecified), the Percent Effect is -0.532% in experiment [1]; 9.46% in experiment [2]; -1.66% in experiment [3]; -2.65% in experiment [4]; 2.96% in the experiment on Trypanosoma cruzi; -5.34% in experiment [5]. Also, the Percent Effect in [6] is 14.8%; in the experiment filed under Homo sapiens, 2.07%; in [7] it was 8.6%; in experiment [8], 14.3%; in experiment [9], -13.1%.

For `CS(=O)(=O)N[C@@H]1CN(C(=O)c2ccccn2)[C@@H]2CCCO[C@@H]21`, the Percent Effect in experiment [1] is -5.18%; in [2], 5.41%; in [3] it was 4.88%; in experiment [4], 2.32%; with Trypanosoma cruzi it was -0.489%; in experiment [5], 2.87%. For the same compound, the Percent Effect in experiment [6] was 18.4%; in the experiment listed under Homo sapiens it was -7.84%; in [7], 4.32%; in [8] it was 7.69%; in [9], -0.379%.

With `Cc1nc(C2CCCN2CC(=O)N(Cc2ccsc2)C2CC2)no1` (stereo unspecified), the Percent Effect was -3.4% in experiment [1]; -8.11% in experiment [2]; -3.86% in [3]; 2.75% in experiment [4]; 5.48% in the experiment with Trypanosoma cruzi; -4.99% in [5]. Also, the Percent Effect was 10.6% in [6]; 25.6% in the experiment listed under Homo sapiens; 14.8% in [7]; 18.3% in [8]; -5.35% in [9].

As for `CCOCCn1nnc(C2(NC(=O)c3ccccc3)CCCC2)n1`, the Percent Effect is -7.55% in [1]; 8% in experiment [2]; -2.14% in experiment [3]; 0.531% in [4]; -0.292% in the experiment on Trypanosoma cruzi; 4.17% in experiment [5]. Also, the Percent Effect was -18.8% in experiment [6]; -0.698% in the experiment listed under Homo sapiens; 10.4% in experiment [7]; 11.1% in experiment [8]; -4.99% in [9].

For `c1ccc(-c2ccc3nc(C4CCN(CC5CC5)CC4)nn3c2)cc1`, the Percent Effect is 4.34% in experiment [1]; -5.48% in [2]; 2.06% in experiment [3]; 4.55% in [4]; 0.992% in the experiment on Trypanosoma cruzi; 3.99% in experiment [5]. The Percent Effect was 6.08% in experiment [6]; -16.5% in the experiment listed under Homo sapiens; 4.17% in [7]; 3.7% in experiment [8]; 0.798% in [9].

On to `Cc1nc(C2CCCN(C(=O)c3scnc3C)C2)no1` (stereo unspecified), for which the Percent Effect was -3.05% in experiment [1]; 6.94% in experiment [2]; -13.5% in [3]; 8.6% in experiment [4]; 4.76% in the experiment on Trypanosoma cruzi; 1.77% in experiment [5]. The Percent Effect in experiment [6] was 14.2%; in the experiment listed under Homo sapiens, -0.897%; in experiment [7], -1.05%; in experiment [8] it was 2.56%; in [9] it was -2.17%.

For the origin of these results see ChEMBL document CHEMBL3988442, “University of Dundee, Small-Polar-MMV Screening Library” (2021).
